# Results: PubChem BioAssay AID588719 (Southern Research Specialized Biocontainment Screening …, 2011)
# Among all 1,500 compounds or so, about 920 (61%) were called active. The set was probably picked from earlier hits. Some of the results follow. Potency and affinity values are given separately. A number with no mark means an inactive call. The rule behind the calls is not given here.
# Experiment: Vero 76 cell cytotoxicity, dose response, cytotoxicity control for VEEV inhibitor project (AID 588719)
# Settings: Vero 76 cells viability, cytotoxicity counter-screen; series mostly up to 25 µM; viability: at the top concentration
row,Compound,viability [%]
1,Cc1ccccc1NC(=S)/C(=C(\[O-])c1ccc(C)c([N+](=O)[O-])c1)[n+]1ccccc1,97.6
2,O=C(Nc1ccccc1)c1cccc(Cn2cc(C(F)(F)F)ccc2=O)c1,80.6
3,Cc1cc(C(=O)NC2CCCc3c2cnn3-c2cccc(C)c2C)no1 (stereo not given),64.3
4,CCOC(=O)C1C(=O)C(=O)N(C2CCCCC2)C1C(=O)OCC (stereo not given),99.2
5,C/C(N)=C(/C#N)C(=O)COC(=O)c1cc(C)n(-c2ccc(F)cc2)c1C,76.3
6,CCCn1c(SCC(=O)N(C)C2CCS(=O)(=O)C2)nc2sc3c(c2c1=O)CCC3 (stereo not given),73.6
7,CN(C(=O)CCN1C(=O)/C(=C/c2ccccc2F)SC1=S)C1CCS(=O)(=O)C1 (stereo not given),97.8
8,Cc1cccc(C)c1OCC(=O)N(Cc1cccs1)C1CCS(=O)(=O)C1 (stereo not given),88
9,O=C(Cn1c(=O)sc2ccccc21)Nc1nc2c(s1)CCCC2,97.1
10,NC(=O)CC(NC(=O)Cc1ccc(Br)cc1)c1ccc(N2CCC(Cc3ccccc3)CC2)c([N+](=O)[O-])c1 (stereo not given),75.1
11,CCCCCCCCCC(=O)N[C@@H]1c2cc(OC)c(OC)cc2C[C@H]1OCc1ccccc1,81.8
12,CN(C)CCCN(C(=O)c1cc(-c2cccs2)nc2ccccc12)c1nc2ccc(F)cc2s1,81
13,CCCn1nc(NC(=O)c2cccs2)c2cc3cccc(C)c3nc21,83
14,COc1ccccc1C(CNC(=O)CNC(=O)c1ccc(Cl)c(Cl)c1)N1CCCC1 (stereo not given),89
15,COc1ccc(/C=N/NC(=O)c2cc[n+]([O-])cc2)cc1OC,94.5
16,C/C(=N\NC(=O)c1ccc(N/N=C(\C)c2ccc(O)cc2)cc1)c1ccc(O)cc1,86
17,C/C(=N/OCO/N=C(/C)c1ccc(F)cc1)c1ccc(F)cc1,81.7
18,Cc1ccc(S(=O)(=O)C2(C(=O)NCc3ccccc3Cl)CC2)cc1,86
19,Cc1ccccc1CN(C)C(C)C(=O)Nc1ccccc1F (stereo not given),92.6
20,Cc1ccccc1NC(=NCCCN1CC1)Nc1ccccc1C,82.8
21,O=C1C2CCCN2C(c2cccs2)N1c1ccc(Cl)cc1 (stereo not given),86.3
22,C[C@@H]1CN([C@H](C)CO)C(=O)CCCn2nncc2CO[C@H]1CN(C)C(=O)C1CC1,102
23,CC(C)[N+]1=C2C=CC=CC=C2SC12C([N+](=O)[O-])=CC(=[N+]([O-])[O-])C=C2[N+](=O)[O-] (stereo not given),84.7
24,CCC(=O)N1CCN(c2ccc(Cl)cc2NC(=O)c2cccc([N+](=O)[O-])c2)CC1,99.8
25,Cc1ccc(CS(=O)Cc2ccc(C(=O)N3CCN(c4cccc(C)c4C)CC3)o2)cc1 (stereo not given),97.3
26,O=C(Nc1csc([N+](=O)[O-])c1)Nc1ccccc1Cl,82.5
27,COc1ccc(Cl)cc1C=CC=Nc1ccc(S(N)(=O)=O)cc1,73.1
28,N#Cc1cccc(NC(=O)CSc2n[nH]c(=O)[nH]c2=O)c1,90.3

row,Compound,viability [%]
1,Cc1ccc(CN2CCCC(C(=O)c3ccc4c(c3)OCO4)C2)cc1C (stereo not given),87.6
2,O=[N+]([O-])c1cccc(/C([O-])=C(/C(=S)Nc2cccc3ccccc23)[n+]2ccccc2)c1,103
3,O=[N+]([O-])c1cccc(C([O-])=C(C(=S)Nc2cccc3ccccc23)[n+]2ccccc2)c1,93
4,COc1ccc(N2CCCC2)c(NC(=O)c2ccc([N+](=O)[O-])o2)c1,97.5
5,Cc1nc(N)[nH]c(=O)c1CCCNc1ccc([N+](=O)[O-])cc1,90.7
6,C=CCNCCCCOc1ccc(OCc2ccccc2)cc1,92.5
7,CCn1c(=O)c([N+](=O)[O-])c(NCc2ccc3c(c2)OCO3)c2ccccc21,86
8,Cc1ccc(Nc2nc(=O)c3cccnc3s2)c(Br)c1,98.6
9,CCN1C/C(=C\c2cc(OC)c(OC)c(OC)c2)C2=NN(c3ccccc3)C(c3cc(OC)c(OC)c(OC)c3)C2C1 (stereo not given),86.3
10,CC(C)CN1C(=O)/C(=C(/C#N)C(=O)NC2CCCCC2)c2ccccc21,85.1
11,Cc1ccc(SCCC(=O)Nc2nccs2)cc1,96.8
12,COc1ccc(C(=O)NC2CCCc3c2cnn3-c2cccc(C)c2C)o1 (stereo not given),74.2
13,Cn1c(CCN2CCCCC2)nc2cc(NC(=O)COc3ccc([N+](=O)[O-])cc3)ccc21,87.6
14,COc1ccc(Cl)cc1S(=O)(=O)N1CCN(C(=O)c2n[nH]c(=O)c3ccccc23)CC1,86.1
15,O=c1oc(C2(O)CCCCC2)cc2ccc(-c3ccc4[nH]ccc4c3)cc12,57
16,O=C(C=Cc1cccc(Cl)c1)c1ccccc1,94.6
17,Cc1cc(NC(=O)C(C)SCC(=O)N(Cc2ccccc2)c2ccccc2)no1 (stereo not given),80.7
18,Cc1cc(NC(=O)COC(=O)c2cc(S(=O)(=O)N(C)c3ccccc3)ccc2Cl)no1,92.1
19,Cc1nc(N)ncc1Sc1ccccc1,85.3
20,O=C(O)c1cc(-c2ccc3ccccc3c2)nc2ccc(F)cc12,94.6
21,O=C(CSc1nc2ccc(Cl)cc2[nH]1)c1cccs1,82
22,O=C(/C=C/c1ccnc2ccccc12)c1cccs1,94.5
23,CN1CCN(c2ccc(CNS(=O)(=O)c3ccccc3)cc2)CC1,91.8
24,COc1cccc(N2CCN(c3ccc(S(=O)(=O)N4CCN(C)CC4)cc3[N+](=O)[O-])CC2)c1,71
25,COc1ccc(N2CCN(CCCn3c(=S)[nH]c4ncccc4c3=O)CC2)cc1,86.2
26,C#CCSc1nc(=O)c2cccnc2n1-c1ccc(C)cc1,102
27,CCN(CC)CC(=O)Nc1ccc(/C(C)=N/NC2=NCCN2)cc1,87.9
